Bioassay records deposited in PubChem by National Center for Advancing Translational Sciences (NCATS).
Only some compounds are listed: those with a hit (about 10% of all), similar ones and a draw of the others.
NPR1 antag: Natriuretic polypeptide receptor (hNpr1) antagonism - Primary qHTS | Potency, µM (series often up to 46.3 µM), without a hit: at the top dose activity change, negative = inhibition, actives largely listed as inhibitors | hit rate 1.6% among 76,000 | HEK293 hNpr1 GloSensor cGMP, ANP-stimulated luminescence; calls by dose curve; also: nearly all actives have a fitted effect of over 60% in size
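HEK293 cells stably expressing human Npr1 and cGMP GloSensor pGS-40F, loaded 2 h with 2% GloSensor reagent, given compound 30 min at room temperature. Luminescence read before and 20 min after 0.1 nM hNppA.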
GPT2 inhibitor: Primary qHTS assay for inhibitors of Glutamate pyruvate transaminase 2 (GPT2). Potency, µM (top dose mostly 57.7 µM), for inactives: at the highest dose activity change, negative = inhibition, most hits filed as inhibitors. Alanine aminotransferase 2 (Homo sapiens), Q8TD30. AID 1671188, 2021. Recombinant GPT2, coupled pyruvate oxidase/HRP Amplex Red fluorescence. hit rate 0.25% among 100,000; also: nearly all actives have a fitted effect of over 60% in size
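Fluorescence of coupled pyruvate oxidase/HRP/Amplex Red system (50uM Amplex, 30 min, dark) reports pyruvate formed by GPT2. Enzyme reaction: 10ng/uL GPT2, 2mM L-alanine, 250uM a-KG, 30 min room temperature, pH 7.5; 50uM AOA control.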
3T3 cytotox: Cytotoxic Profiling in NIH 3T3 Cell Line of Diverse Libraries Using Quantitative High-Throughput Screening; NIH 3T3 viability, CellTiter-Glo ATP luminescence, 48-72 h; Potency, µM (highest dose often 96.7 µM), for inactives: at the top dose activity change, negative = cytotoxicity, usual class: inhibitors; hit rate 4.3% among 94,000; AID 1345082, 2018; also: nearly all actives have a fitted effect of over 55% in size
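Cells were seeded at 400 per well, treated with pin-transferred compound, and kept 48 or 72 hr at 37 °C before CellTiter-Glo addition and luminescence imaging of cellular ATP.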
Luciferase inh: Firefly luciferase inhibition profiling of diverse chemical library using quantitative high-throughput screening; hit rate 2.5% among 76,000; AID 1347043, 2019; purified P. pyralis luciferase, luminescence, biochemical; Luciferin 4-monooxygenase (Photinus pyralis), P08659; Potency, µM (titrated, usually from 115 µM), actives largely listed as inhibitors; also: nearly all actives have a fitted effect of over 65% in size
Target sequence (P08659 whole entry, looked up): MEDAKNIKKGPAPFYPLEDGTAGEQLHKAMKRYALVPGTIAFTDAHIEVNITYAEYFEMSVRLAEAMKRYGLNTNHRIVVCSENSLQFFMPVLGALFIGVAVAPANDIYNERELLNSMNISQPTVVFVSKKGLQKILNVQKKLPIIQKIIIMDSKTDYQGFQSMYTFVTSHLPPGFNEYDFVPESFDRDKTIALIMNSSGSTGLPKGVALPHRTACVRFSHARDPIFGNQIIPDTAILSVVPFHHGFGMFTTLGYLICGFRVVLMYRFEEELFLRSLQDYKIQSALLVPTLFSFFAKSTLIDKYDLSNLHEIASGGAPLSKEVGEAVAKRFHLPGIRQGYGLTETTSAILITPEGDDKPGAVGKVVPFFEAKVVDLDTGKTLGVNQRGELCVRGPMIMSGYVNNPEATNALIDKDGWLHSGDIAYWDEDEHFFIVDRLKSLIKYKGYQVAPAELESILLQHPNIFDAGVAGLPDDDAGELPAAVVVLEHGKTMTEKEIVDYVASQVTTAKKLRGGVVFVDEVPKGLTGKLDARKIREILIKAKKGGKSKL
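FLuc 10nM, D-luciferin 10uM, ATP 10uM, Mg acetate 10mM, Tris acetate pH 7.5, Tween/BSA; cpd qHTS; enzyme added last; CCD luminescence.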
HEK293 tox: Cytotoxic Profiling in HEK 293 Cell Line of Diverse Libraries Using Quantitative High-Throughput Screening; hit rate 6.6% among 94,000; HEK 293 viability, ATP luminescence (CellTiter-Glo), 48-72 h; Potency, µM (series often up to 115 µM), for inactives: top-dose activity change, negative = cytotoxicity, hits mostly inhibitors; AID 1345083, 2018; also: nearly all actives have a fitted effect of over 60% in size
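Pintool-delivered compounds were incubated with HEK 293 cells (250 cells/well) at 37 degree Celsius for 48 or 72 hr. ATP-dependent luminescence (CellTiter-Glo) then reported remaining viable cells.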
Numbers without * were called inactive; i = inactive; ? = inconclusive; / = no result shown; ! = not confirmed by another sample; [ ] = dose if it differs, or a comment. Unless noted, calls follow the shape of the dose curve; as a rule, active = well fitted curve in the direction sought with a large enough effect; inconclusive = small, poorly fitted or top-dose-only effect, or another doubt; inactive = no such curve, though single readings can be large; an effect the other way counts as inactive or inconclusive. % is scaled to controls: 0 for no effect and ±100 for the full control effect; potency is read from the fitted curve at half-maximal effect.

SMILES	NPR1 antag	GPT2 inhibitor	3T3 cytotox	Luciferase inh	HEK293 tox
COc1ncc(CN2CCc3c(n(CCOc4ccccc4)n(-c4ccccc4)c3=O)C2)cn1	1.4%	-2.6%	?	i	i
O=C(c1ccccc1F)N1CCCC(c2nn(-c3ccccn3)c(=O)[nH]2)C1 (centres undefined)	/	i	-27.1%	/	?
O=C(c1ccncn1)N1CCC(Oc2cnc3c(ccn3-c3cncnc3)c2)CC1	4.4%[70.6 µM]	-13.4%[88.5 µM]	-19.3%[138 µM]	i	?
CN1CCCC1c1nc(C2CN(C(=O)CCc3nc4ccccc4s3)C2)no1 (centres undefined)	-2.6%	-5.3%	-10.8%	i	?
COc1ccccc1-c1cccc(CN2CCCC(C(=O)NC(C)C)C2)c1 (centres undefined)	/	0.5%	39.8µM*	/	?
CCc1c(C(=O)N2CCC(CO)(Cc3ccccc3)CC2)[nH]c2ccccc12	-8.4%	-2.6%	?	i	20µM*
c1ccc2cc(-c3noc([C@@H]4Cc5nc[nH]c5CN4CC4CCCCC4)n3)ccc2c1	-16.8%[70.6 µM]	3.4%[88.5 µM]	50.1µM*	?	70.8µM*
COc1cccc(CC(=O)NCC23CCCC=C2N(CC2CC2)C(=O)CC3)c1 (centres undefined)	/	i	?	/	?
Cc1nc(N2CCC(NC(=O)c3ccc[nH]3)CC2)cc(C(F)(F)F)n1	-22.2%	-1.2%	-9.9%	i	-4.0%
CNC(=O)c1cc(C)nc2onc(C3CCCN(C(=O)C(C)(C)C)C3)c12 (centres undefined)	/	/	-1.9%	/	2.7%
CNC(=O)c1cccc(-c2cnc3[nH]cc(CC(=O)N4CCCC4)c3c2)c1	-9.3%[70.6 µM]	i	?	i	?
CC#CCn1cc2c3c(cccc31)[C@H](CC(C)C)N[C@H](C(=O)NCc1cccs1)C2	-14.6%[70.6 µM]	0.2%[88.5 µM]	?	i	70.8µM*
CC(C)C(=O)N[C@H]1C[C@@H](Cc2cc(COc3ccccc3)on2)C1(C)C	?	-6.9%[88.5 µM]	63.1µM*	?	39.8µM*
Cc1nn(Cc2ccccc2)c(C)c1[C@@H]1C=C[C@@H](NC(=O)Nc2cccc(C#N)c2)C1	-1.5%[70.6 µM]	-40.0%[88.5 µM]	?	i	70.8µM*
CC(C)(C)c1ccc(-c2cc(C[C@H]3CNCC[C@H]3CC(=O)NC3CCCCC3)no2)cc1	-11.9%	-0.6%	20µM*	i	12.6µM*
O=C(NCc1ccc(Cl)cc1)c1cc2n(n1)CC(c1ccc(Cl)cc1)OC2 (centres undefined)	?	3.6%	35.5µM*	i	?
COc1ccccc1-c1cccc(CN2CCCC(C(=O)Nc3cccc(Cl)c3)C2)c1 (centres undefined)	/	-5.6%	15.8µM*	/	25.1µM*
COc1cccc(C(=O)N2C[C@H]3CNC(=O)[C@]34CCCC[C@@H]24)c1	/	i	-8.5%	/	-12.5%
Cn1cc(CN2CCOC[C@H]2c2ncc(C(C)(C)C)[nH]2)c2ccccc21	2.1%[70.6 µM]	?	?	i	63.1µM*
CC1=C[C@@H](CN2CCN(c3ccccn3)CC2)[C@H](C(C)C)C[C@H]1Cc1nnc(-c2ccc(C)cc2)o1	-27.5%	?	?	i	?
O=C1Nc2ccccc2CC12CCN2Cc1ccccc1C(F)(F)F (centres undefined)	-7.8%[70.6 µM]	-3.1%[88.5 µM]	?	i	79.4µM*
O=C(NCc1ccco1)N1CCc2nc3cc(-c4ccccc4Cl)[nH]n3c(=O)c2C1	-15.0%	-12.1%	?	14.1µM*	?
CCOc1ccc(NC(=O)N2CCc3cc(OC)c(OC)cc3C2CNC(=O)c2ccco2)cc1 (centres undefined)	-0.9%	i	?	?	?
Cc1noc(C)c1Cc1ccc(C(=O)N2CCC(C)(c3noc(-c4ccccn4)n3)CC2)o1	-29.6%	i	?	i	44.7µM*
COc1ccc(NC(=O)Nc2cccc(-c3ccc(N4CCC(C)CC4)nn3)c2)cc1OC	3.16µM*	i	?	0.1µM*	?
SMILES	NPR1 antag	GPT2 inhibitor	3T3 cytotox	Luciferase inh	HEK293 tox
COc1ccc(S(=O)(=O)Nc2ccc(C)n(CC(=O)N(C)Cc3ccco3)c2=O)cc1	-1.2%	-0.9%	2.8%	i	31.6µM*
C[C@H]1CCCN1C(=O)c1nnc(COc2ccc(Cl)cc2)n1-c1ccccc1	-14.7%[70.6 µM]	-5.2%[88.5 µM]	3.16µM*	i	79.4µM*
CCCN(C)c1nccnc1OC1CCN(C(=O)c2ccc(F)cc2)C1 (centres undefined)	-10.6%	i	-13.5%	35.5µM*	?
Cc1ccncc1-c1c(C)nn2c1N(Cc1cccc(O)c1)CCC2	-28.1%[70.6 µM]	-13.6%[88.5 µM]	?	i	?
COc1cccc(CN2Cc3cc(NC(=O)c4ccccc4)ccc3OC(C)C2=O)c1OC (centres undefined)	-11.8%	-1.3%	?	i	?
COc1ccccc1/C=C/CN1CCCC(CNC(=O)COc2ccccc2OC)C1 (centres undefined)	0.6%	1.4%	?	i	?
COc1c2c(c(CO)c3c1C(=O)OC3)OC1(C)CCC3(O)C(C)(C)OC(=O)CCC3(C)C1C2 (centres undefined)	/	i	/	/	/
O=C(C1CCCN1C(=O)c1ccccc1Cl)N1CCC(c2ccccc2)CC1 (centres undefined)	/	i	?	/	?
COc1cccc(-c2ccc(C(=O)N3CCC(NC(=O)Nc4ccccc4)CC3)cc2)c1	/	-19.3%	?	/	25.1µM*
CC(C)c1nncn1C1CCN(S(=O)(=O)c2ccc(Br)cc2)CC1	1.9%	i	?	i	?
O=C(NCC1CCCO1)N1CCc2nc(-c3ccccc3)[nH]c2C1 (centres undefined)	/	i	-5.1%	/	i
CC1(c2ccccc2)N(Cc2cccnc2)C(=O)OC12CCN(C(=O)c1ccc(Oc3ccccc3)cc1)CC2 (centres undefined)	-14.4%	-21.4%	?	i	25.1µM*
CC(=O)N1CCc2nn(CC(=O)Nc3cccc(Cl)c3C)c(=O)cc2C1	0.4%	i	i	i	10.7%
CC(C)N1CC(C(=O)NCc2cccc(C(F)(F)F)c2)NC1=O (centres undefined)	/	?	-27.5%[138 µM]	/	-27.0%[172 µM]
O=C(c1ccsc1)N1CCCn2cc(-c3ccccc3F)nc21	-4.2%	1.6%	i	35.5µM*	-13.5%
CC1=C[C@@H](CN2CCN(c3ncccn3)CC2)[C@H](C(C)C)C[C@H]1Cc1nnc(-c2ccc(N(C)C)cc2)o1	-20.5%	-18.8%	?	i	28.2µM*
